Results: PubChem BioAssay (EPA / NIEHS)
Where “and” joins values, the source holds several entries; their conditions need not be identical. Equal values may be shown once. Some compounds were tested as several samples or in several runs, with calls that do not always agree. Calls of active or inactive are those of the source. The calls were made as follows: active = hit-call score of the fitted dose curve at least 0.9, where 1 is the maximum; inactive = score below 0.9.

Legend:
Details in all cases: mRNA level, 48 h; actives raise or lower the signal
[1] = read-out: Cytochrome P450 3A7 (Homo sapiens) (UniProt P24462); experiment: LTEA_HepaRG_CYP3A7: Life Technologies and Expression Analysis (LTEA) Assay for CYP3A7 using HepaRG (AID 2283492)
Summary of the method: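 qRT-PCR of CYP3A7 in HepaRG lysates after 48 h treatment; concentration-response (8 points, max 100 uM) analysed bidirectionally relative to 0.5% DMSO controls.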

CYP3A5 (gene 1577) = experiment: LTEA_HepaRG_CYP3A5: Life Technologies and Expression Analysis (LTEA) Assay for CYP3A5 using HepaRG (AID 2283493)
Summary of the method: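 mRNA levels were quantified by qRT-PCR on Fluidigm arrays and normalized to three housekeeping genes. Differentiated HepaRG cells received 48 h exposure (top 100 uM, half-log steps, 0.5% DMSO vehicle, duplicate); bidirectional fitting versus DMSO.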

[2] = read-out: Fatty Acid-Binding Protein 1 (FABP1), FABP1 (gene 2168); experiment: LTEA_HepaRG_FABP1: Life Technologies and Expression Analysis (LTEA) Assay for Fatty Acid-Binding Protein 1 (FABP1) using HepaRG (AID 2283494)
Summary of the method: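 FABP1 expression by TaqMan qRT-PCR, normalised to three housekeeping genes, in HepaRG cells after 48 h chemical treatment. Eight-point half-log series topping at 100 uM in 0.5% DMSO, duplicates; gain or loss fitted relative to vehicle.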

[3] = read-out: Cytochrome P450 4A22 (Homo sapiens) (UniProt Q5TCH4); experiment: LTEA_HepaRG_CYP4A22: Life Technologies and Expression Analysis (LTEA) Assay for Cytochrome P450 4A22 (CYP4A22) using HepaRG (AID 2283495)
Summary of the method: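 Concentration-response (8 points, max 100 uM, 0.5% DMSO) in human HepaRG liver cells after 48 h exposure. CYP4A22 mRNA by TaqMan qRT-PCR with housekeeping-gene normalization.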

[4] = read-out: Cytochrome P450 7A1 (Homo sapiens) (UniProt P22680); experiment: LTEA_HepaRG_CYP7A1: Life Technologies and Expression Analysis (LTEA) Assay for Cytochrome P450 7A1 (CYP7A1) using HepaRG (AID 2283496)
Summary of the method: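 HepaRG, 48 h exposure, 8-pt half-log series from 100 uM, 0.5% DMSO vehicle, duplicates. Readout: TaqMan qRT-PCR mRNA vs three housekeeping genes; bidirectional curve fit against DMSO baseline.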

[5] = read-out: Glutathione S-Transferase (GSTA2), GSTA2 (gene 2939); experiment: LTEA_HepaRG_GSTA2: Life Technologies and Expression Analysis (LTEA) Assay for Glutathione S-Transferase (GSTA2) using HepaRG (AID 2283497)
Summary of the method: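 GSTA2 transcript levels came from Fluidigm TaqMan qRT-PCR normalized to three housekeeping genes, fitted in both directions against DMSO. HepaRG cultures received chemicals for 48 h in serum-free induction medium (0.5% DMSO), 8 half-log concentrations up to 100 uM, duplicate.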

[6] = read-out: Glutamate-cysteine ligase catalytic (GCLC), GCLC (gene 2729); experiment: LTEA_HepaRG_GCLC: Life Technologies and Expression Analysis (LTEA) Assay for Glutamate-cysteine ligase catalytic (GCLC) using HepaRG (AID 2283498)
Summary of the method: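 Expression by TaqMan qRT-PCR, normalized to three housekeeping genes (ACTB, GAPDH, POLR2A), with up- or down-regulation fitted against DMSO. HepaRG cells dosed in duplicate for 48 h with 8 half-log concentrations up to 100 uM, vehicle 0.5% DMSO.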

[7] = read-out: growth arrest and DNA damage 45 (GADD45G), GADD45G (gene 10912); experiment: LTEA_HepaRG_GADD45G: Life Technologies and Expression Analysis (LTEA) Assay for growth arrest and DNA damage 45 (GADD45G) using HepaRG (AID 2283499)
Summary of the method: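 Concentration-response in HepaRG: 48 h dosing, 0.5% DMSO, highest level 100 uM. GADD45G expression by qRT-PCR, normalised to endogenous controls; bidirectional fit to DMSO.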

[8] = read-out: Glutamate-cysteine ligase regulatory (GCLM), GCLM (gene 2730); experiment: LTEA_HepaRG_GCLM: Life Technologies and Expression Analysis (LTEA) Assay for Glutamate-cysteine ligase regulatory (GCLM) using HepaRG (AID 2283500)
Summary of the method: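 GCLM expression quantified by qRT-PCR, normalized to three housekeeping genes, after 48 h chemical treatment of HepaRG cells in duplicate at 8 concentrations (top 100 uM, half-log steps, 0.5% DMSO). Changes fitted both directions against vehicle.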

Measured: AC50

Chain of Cytochrome P450 3A7 (Homo sapiens) (P24462 whole entry, looked up): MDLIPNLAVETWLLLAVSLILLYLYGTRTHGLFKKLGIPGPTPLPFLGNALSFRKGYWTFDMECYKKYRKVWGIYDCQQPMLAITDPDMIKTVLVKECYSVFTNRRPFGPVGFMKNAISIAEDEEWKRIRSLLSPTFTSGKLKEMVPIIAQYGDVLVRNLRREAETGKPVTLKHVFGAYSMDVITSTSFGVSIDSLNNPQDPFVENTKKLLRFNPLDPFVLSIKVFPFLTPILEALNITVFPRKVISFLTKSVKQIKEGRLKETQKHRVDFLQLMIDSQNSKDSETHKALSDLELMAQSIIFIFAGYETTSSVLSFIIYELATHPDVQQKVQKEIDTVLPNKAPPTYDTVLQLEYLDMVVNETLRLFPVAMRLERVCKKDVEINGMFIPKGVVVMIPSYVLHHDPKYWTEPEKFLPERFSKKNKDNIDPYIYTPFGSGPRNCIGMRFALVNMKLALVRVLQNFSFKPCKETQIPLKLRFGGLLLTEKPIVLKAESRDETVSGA

Cc1[nH]c(=O)n(C(C)(C)C)c(=O)c1Cl
inactive: [1] | CYP3A5 (gene 1577) | [2] | [3] | [5] | [6] | [7] | [8]
active: [4] 18.8 µM

CNC(=O)Oc1cccc(N=CN(C)C)c1
inactive: [1] | CYP3A5 (gene 1577) | [2] | [3] | [4] | [5] | [6] | [7] | [8]

O=S(=O)(O)C(F)(F)C(F)(F)C(F)(F)C(F)(F)C(F)(F)C(F)(F)C(F)(F)C(F)(F)F
active: [2] 94.2 µM and 77 µM | [3] 89.2 µM [middle of 4 runs] | [4] 94.4 µM and 94 µM and 75.4 µM | [5] 76.5 µM [middle of 4 runs] | [7] 5.76 µM
inactive: CYP3A5 (gene 1577) | [2] | [4] | [6] | [7] | [8]

CN1CSC(=S)N(C)C1
inactive: [1] | CYP3A5 (gene 1577) | [2] | [3] | [4] | [5] | [6] | [7] | [8]

O=C(O)CCCOc1ccc(Cl)cc1Cl
inactive: [3] | [4] | [5] | [6] | [7] | [8]
active: CYP3A5 (gene 1577) 36.5 µM | [2] 10.1 µM

CNC(=O)CSP(=S)(OC)OC
inactive: [1] | CYP3A5 (gene 1577) | [2] | [3] | [4] | [5] | [6] | [7] | [8]

C#CCN1C(=O)COc2cc(F)c(N3C(=O)C4=C(CCCC4)C3=O)cc21
active: [1] 0.97 µM | [2] 25.4 µM | [3] 16.1 µM
inactive: CYP3A5 (gene 1577) | [4] | [5] | [6] | [7] | [8]

CNC(=O)Oc1ccccc1OC(C)C
inactive: CYP3A5 (gene 1577) | [2] | [3] | [5] | [6] | [7] | [8]
active: [1] 1.52 µM

COP(=O)(OC)OC=C(Cl)Cl
inactive: [1] | CYP3A5 (gene 1577) | [3] | [4] | [5] | [6] | [7] | [8]

O=[N+]([O-])c1c(Cl)c(Cl)c(Cl)c(Cl)c1Cl
active: [2] 50 µM
inactive: [1] | CYP3A5 (gene 1577) | [3] | [4] | [5] | [6] | [7] | [8]

CC(C)(C)C(O)C(Oc1ccc(Cl)cc1)n1cncn1 (stereo unspecified)
inactive: CYP3A5 (gene 1577) | [5] | [6] | [7] | [8]
active: [2] 50 µM and 21.4 µM | [3] 12.8 µM and 14.6 µM and 18 µM | [4] 8.02 µM and 9.92 µM and 1.24 µM

Clc1ccccc1-c1nnc(-c2ccccc2Cl)nn1
active: [1] 6.87 µM | [2] 18.8 µM | [4] 24 µM | [8] 23 µM
inactive: CYP3A5 (gene 1577) | [3] | [5] | [7]

CCC(C)(NC(=O)c1cc(Cl)c(C)c(Cl)c1)C(=O)CCl (stereo unspecified)
inactive: [6] | [7] | [8]
active: [1] 82.1 µM | CYP3A5 (gene 1577) 89.6 µM | [2] 46.5 µM | [3] 74.9 µM | [4] 73.8 µM | [5] 78.7 µM

CCc1ccc(C(=O)NN(C(=O)c2cc(C)cc(C)c2)C(C)(C)C)cc1
inactive: CYP3A5 (gene 1577) | [5] | [6] | [7] | [8]
active: [1] 12.1 µM | [2] 50 µM | [3] 74.4 µM | [4] 4.22 µM

CC1(c2ccc(Oc3ccccc3)cc2)OC(=O)N(Nc2ccccc2)C1=O (stereo unspecified)
inactive: [6]
active: [1] 24.8 µM | CYP3A5 (gene 1577) 90.2 µM | [2] 18.7 µM | [3] 9.55 µM | [4] 12.3 µM | [5] 24.5 µM | [7] 12.3 µM | [8] 9.75 µM

N#Cc1c(Cl)c(Cl)c(Cl)c(C#N)c1Cl
inactive: CYP3A5 (gene 1577) | [4] | [6] | [7] | [8]
active: [1] 50 µM | [2] 77.7 µM | [5] 34 µM

CCCN(CCOc1c(Cl)cc(Cl)cc1Cl)C(=O)n1ccnc1
active: [1] 32.4 µM | [2] 32.9 µM | [3] 27.7 µM | [4] 33.2 µM | [5] 31.8 µM | [6] 12.4 µM | [7] 13 µM | [8] 13.4 µM
inactive: CYP3A5 (gene 1577)

N#CN
inactive: [1] | CYP3A5 (gene 1577) | [2] | [3] | [4] | [5] | [6] | [7] | [8]

CC(C)OC(=O)Nc1cccc(Cl)c1
inactive: [1] | CYP3A5 (gene 1577) | [2] | [3] | [4] | [5] | [6] | [7] | [8]

COP(=S)(OC)Oc1ccc(SC)c(C)c1
active: [8] 0.244 µM
inactive: CYP3A5 (gene 1577) | [2] | [3] | [4] | [5] | [6] | [7]

CC1(C)C(C=C(Cl)Cl)C1C(=O)OC(C#N)c1ccc(F)c(Oc2ccccc2)c1 (stereo unspecified)
inactive: [1] | CYP3A5 (gene 1577) | [2] | [3] | [4] | [5] | [6] | [7] | [8]

O=C(NC(=O)c1c(F)cccc1F)Nc1ccc(OC(F)(F)C(F)OC(F)(F)F)c(Cl)c1 (stereo unspecified)
inactive: [1] | CYP3A5 (gene 1577) | [2] | [3] | [4] | [5] | [6] | [7] | [8]

CCOC1Oc2ccc(OS(C)(=O)=O)cc2C1(C)C (stereo unspecified)
inactive: [1] | [6]
active: CYP3A5 (gene 1577) 75.2 µM | [2] 63.7 µM | [3] 62.6 µM | [4] 85.6 µM | [5] 82 µM | [7] 78.3 µM | [8] 81.8 µM

O=[N+]([O-])/N=C1\NCCN1Cc1ccc(Cl)nc1
inactive: [1] | CYP3A5 (gene 1577) | [3] | [7] | [8]
active: [2] 36 µM | [4] 34.1 µM | [5] 39.9 µM | [6] 24.6 µM
